Source: PubChem BioAssay (NCATS)
Inconclusive results are not listed. Where a call stands in place of a potency, no number is given. Active and inactive are the calls of the source. The call rests on the fitted dose curve; in most records, active means well fitted curve in the direction sought with a large enough effect; inconclusive means small, poorly fitted or top-dose-only effect, or another doubt; inactive means no such curve, though single readings can be large; an effect the other way counts as inactive or inconclusive.

What was measured:
[1] = S16 Schwann cell PMP22 intronic element firefly luciferase assay (AID 624032); further: nearly all actives have a fitted effect of over 30% in size
In short: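 Luciferase reporter of PMP22 intronic-element expression in stably transfected S16 rat Schwann cells, read by ONE-Glo luminescence after 24 h compound exposure at 37 C. Activity scaled between DMSO (0%) and positive-control PTC124; concentration-effect curves quality-classified.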

3D7 = assay: qHTS profiling for inhibitors of Plasmodium falciparum proliferation (AID 504749); further: nearly all actives have a fitted effect of over 60% in size; further: potency means the concentration at half of the fitted maximal effect; conditions: P. falciparum in erythrocytes, SYBR Green DNA, 72 h; series mostly up to 12.8 µM
In short: (§1)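 Three-day growth assay of blood-stage parasites in erythrocytes (0.3% parasitemia, 2.5% hematocrit) at 37 C, 5% CO2, quantified by SYBR Green DNA staining after overnight detergent lysis.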

AS120 = assay: as above; conditions: P. falciparum in erythrocytes, SYBR Green DNA, 72 h; series mostly up to 12.8 µM
In short: as §1

ATS189 = assay: as above; conditions: P. falciparum in erythrocytes, SYBR Green DNA, 72 h; series mostly up to 12.8 µM
In short: as §1

ATS95 = assay: as above; conditions: P. falciparum in erythrocytes, SYBR Green DNA, 72 h; series mostly up to 12.8 µM
In short: as §1

CP192 = assay: as above; conditions: P. falciparum in erythrocytes, SYBR Green DNA, 72 h; series mostly up to 12.8 µM
In short: as §1

CP217 = assay: as above; conditions: P. falciparum in erythrocytes, SYBR Green DNA, 72 h; series mostly up to 12.8 µM
In short: as §1

CP238 = assay: as above; conditions: P. falciparum in erythrocytes, SYBR Green DNA, 72 h; series mostly up to 12.8 µM
In short: as §1

CP247 = assay: as above; conditions: P. falciparum in erythrocytes, SYBR Green DNA, 72 h; series mostly up to 12.8 µM
In short: as §1

CP256 = assay: as above; conditions: P. falciparum in erythrocytes, SYBR Green DNA, 72 h; series mostly up to 12.8 µM
In short: as §1

CP262 = assay: as above; conditions: P. falciparum in erythrocytes, SYBR Green DNA, 72 h; series mostly up to 12.8 µM
In short: as §1

CP268 = assay: as above; conditions: P. falciparum in erythrocytes, SYBR Green DNA, 72 h; series mostly up to 12.8 µM
In short: as §1

CP305 = assay: as above; conditions: P. falciparum in erythrocytes, SYBR Green DNA, 72 h; series mostly up to 12.8 µM
In short: as §1

CP325 = assay: as above; conditions: P. falciparum in erythrocytes, SYBR Green DNA, 72 h; series mostly up to 12.8 µM
In short: as §1

Dd2 = assay: as above; conditions: P. falciparum in erythrocytes, SYBR Green DNA, 72 h; series mostly up to 12.8 µM
In short: as §1

N140 = assay: as above; conditions: P. falciparum in erythrocytes, SYBR Green DNA, 72 h; series mostly up to 12.8 µM
In short: as §1

PC15 = assay: as above; conditions: P. falciparum in erythrocytes, SYBR Green DNA, 72 h; series mostly up to 12.8 µM
In short: as §1

PC49 = assay: as above; conditions: P. falciparum in erythrocytes, SYBR Green DNA, 72 h; series mostly up to 12.8 µM
In short: as §1

TAB109 = assay: as above; conditions: P. falciparum in erythrocytes, SYBR Green DNA, 72 h; series mostly up to 12.8 µM
In short: as §1

TAB113 = assay: as above; conditions: P. falciparum in erythrocytes, SYBR Green DNA, 72 h; series mostly up to 12.8 µM
In short: as §1

Compound	Potency [1]	Potency (3D7)	Potency (AS120)	Potency (ATS189)	Potency (ATS95)	Potency (CP192)	Potency (CP217)	Potency (CP238)	Potency (CP247)	Potency (CP256)	Potency (CP262)	Potency (CP268)	Potency (CP305)	Potency (CP325)	Potency (Dd2)	Potency (N140)	Potency (PC15)	Potency (PC49)	Potency (TAB109)	Potency (TAB113)
CCCC[C@H](CC)CN1CN(C[C@@H](CC)CCCC)CC(C)(N)C1	inactive	inactive	inactive	inactive	inactive	inactive	inactive	inactive	inactive	inactive	inactive	inactive	inactive	inactive	inactive	inactive	inactive	inactive	inactive	inactive
CCOC(=O)[C@H](CCc1ccccc1)N[C@@H](C)C(=O)N1[C@H](C(=O)O)C[C@H]2CCC[C@@H]21	inactive	inactive	inactive	inactive	inactive	inactive	inactive	inactive	inactive	inactive	inactive	inactive	inactive	inactive	inactive	inactive	inactive	inactive	inactive	inactive
COc1c(O[C@H]2O[C@@H](CO)[C@@H](O)[C@@H](O)[C@@H]2O)cc2c(c1OC)-c1ccc(SC)c(=O)cc1[C@H](NC(C)=O)CC2	inactive	inactive	inactive	inactive	inactive	inactive	inactive	inactive	inactive	inactive	inactive	inactive	inactive	inactive	inactive	inactive	inactive	inactive	inactive	inactive
CCC(=O)O[C@@H]1[C@H](C)O[C@H](O[C@H]2[C@@H](N(C)C)[C@H](O)[C@@H](O[C@@H]3[C@@H](CC=O)C[C@@H](C)[C@@H](O)/C=C\C=C/C[C@@H](C)OC(=O)C[C@@H](OC(=O)CC)[C@H]3OC)O[C@H]2C)C[C@]1(C)O	inactive	inactive	inactive	inactive	inactive	inactive	inactive		inactive						3.16 µM (active)		inactive	inactive		inactive
CO[C@H]1[C@@H](OC(N)=O)[C@H](O)[C@@H](Oc2ccc3c(O)c(NC(=O)c4ccc(O)c(CC=C(C)C)c4)c(=O)oc3c2C)OC1(C)C	inactive	inactive	inactive	inactive	inactive	inactive	inactive	inactive	inactive	inactive	inactive	inactive	inactive	inactive	inactive	inactive	inactive	inactive	inactive	inactive
C[C@H]1CC[C@]2(OC1)O[C@@H]1C[C@@H]3[C@@H]4CC[C@H]5C[C@@H](O)CC[C@]5(C)[C@@H]4CC(=O)[C@@]3(C)[C@H]1[C@@H]2C	inactive	inactive	inactive	inactive	inactive	inactive	inactive	inactive	inactive	inactive	inactive	inactive	inactive	inactive	inactive	inactive	inactive	inactive	inactive	inactive
CC(=O)OCC(=O)[C@@]1(O)[C@H](C)C[C@@H]2[C@H]3CCC4=CC(=O)C=C[C@]4(C)[C@]3(F)[C@@H](O)C[C@@]21C	inactive	inactive	inactive	inactive	inactive	inactive	inactive	inactive	inactive	inactive	inactive	inactive	inactive	inactive	inactive	inactive	inactive	inactive	inactive	inactive
Cc1ccc(S(=O)(=O)NC(=O)NN2C[C@H]3CCC[C@@H]3C2)cc1	inactive	inactive	inactive	inactive	inactive	inactive	inactive	inactive	inactive	inactive	inactive	inactive	inactive	inactive	inactive	inactive	inactive	inactive	inactive	inactive
NC(=O)c1cc[n+](CC2=C(C(=O)[O-])N3C(=O)[C@@H](NC(=O)Cc4cccs4)[C@@H]3SC2)cc1	inactive	inactive	inactive	inactive	inactive	inactive	inactive	inactive	inactive	inactive	inactive	inactive	inactive	inactive	inactive	inactive	inactive	inactive	inactive	inactive
CC1(C)O[C@@H]2C[C@H]3[C@H]4C[C@H](F)C5=CC(=O)CC[C@]5(C)[C@@H]4[C@H](O)C[C@]3(C)[C@]2(C(=O)CO)O1	inactive	inactive	inactive	inactive	inactive		inactive	inactive	inactive	inactive	inactive	inactive	inactive	inactive	inactive	inactive	inactive	inactive	inactive	inactive
C[C@H](Oc1ccccc1)C(=O)N[C@@H]1C(=O)N2[C@@H]1SC(C)(C)[C@@H]2C(=O)O	inactive	inactive	inactive	inactive	inactive	inactive	inactive	inactive	inactive	inactive	inactive	inactive	inactive	inactive	inactive	inactive	inactive	inactive	inactive	inactive
CC(C)NC[C@H]1CCc2cc(CO)c([N+](=O)[O-])cc2N1	inactive	inactive	inactive	inactive	inactive	inactive	inactive	inactive	inactive	inactive		inactive	inactive	inactive	inactive	inactive	inactive	inactive	inactive	inactive
CN(C)CCn1nnnc1SCC1=C(C(=O)O)N2C(=O)[C@@H](NC(=O)Cc3csc(N)n3)[C@@H]2SC1	inactive	inactive	inactive		inactive	inactive	inactive	inactive	inactive	inactive	inactive	inactive	inactive	inactive	inactive			inactive		
COc1cc2nc(N3CCN(C(=O)[C@@H]4CCCO4)CC3)nc(N)c2cc1OC	inactive	inactive	inactive	inactive	inactive	inactive	inactive	inactive	inactive	inactive	inactive	inactive	inactive	inactive	inactive	inactive	inactive	inactive	inactive	inactive
OCCN1CCN(CCC=C2c3ccccc3Sc3ccc(Cl)cc32)CC1	inactive							inactive		3.55 µM (active)		inactive	inactive		3.98 µM (active)					inactive
CN1CCN([C@@H](c2ccccc2)c2ccc(Cl)cc2)CC1	inactive	inactive				inactive	inactive	inactive	inactive	3.55 µM (active)	inactive		inactive	inactive		inactive	inactive	inactive	inactive	
NCc1ccccc1CC(=O)N[C@@H]1C(=O)N2C(C(=O)O)=C(CSc3nnnn3CC(=O)O)CS[C@@H]12	inactive	inactive	inactive	inactive	inactive	inactive	inactive	inactive	inactive	inactive	inactive	inactive	inactive	inactive	inactive	inactive	inactive	inactive	inactive	inactive
CCC(=O)O[C@@]1(C(=O)SCF)[C@@H](C)C[C@H]2[C@@H]3C[C@@H](F)C4=CC(=O)C=C[C@@]4(C)[C@]3(F)[C@@H](O)C[C@]21C	inactive					inactive			inactive	inactive	inactive	inactive	inactive	inactive		3.98 µM (active)				
Clc1ccc([C@H](Cn2ccnc2)OCc2csc3c(Cl)cccc23)c(Cl)c1		3.55 µM (active)	2.51 µM (active)								inactive	inactive			3.55 µM (active)	3.98 µM (active)				
NC(=O)c1ccc[n+]([C@@H]2O[C@H](COP(=O)([O-])OP(=O)(O)OC[C@H]3O[C@@H](n4cnc5c(N)ncnc54)[C@@H](O)[C@@H]3O)[C@@H](O)[C@@H]2O)c1	inactive	inactive	inactive	inactive	inactive	inactive	inactive	inactive	inactive	inactive	inactive	inactive	inactive	inactive	inactive	inactive	inactive	inactive	inactive	inactive
CC[C@H](Cc1c(I)cc(I)c(N)c1I)C(=O)O		inactive	inactive	inactive	inactive	inactive	inactive	inactive	inactive	inactive	inactive	inactive	inactive	inactive	inactive	inactive	inactive	inactive	inactive	inactive
CN(C/C=C\c1ccccc1)Cc1cccc2ccccc12		inactive	inactive	inactive	inactive	inactive	inactive	inactive	inactive	inactive	inactive	inactive	inactive	inactive	inactive	inactive	inactive	inactive	inactive	inactive
C=CC1=C(C(=O)O)N2C(=O)[C@@H](NC(=O)/C(=N\OCC(=O)O)c3csc(N)n3)[C@@H]2SC1	inactive	inactive	inactive	inactive	inactive	inactive	inactive	inactive	inactive	inactive	inactive		inactive	inactive	inactive	inactive	inactive	inactive	inactive	inactive
NS(=O)(=O)c1cc2c(cc1C(F)(F)F)N[C@H](Cc1ccccc1)NS2(=O)=O	inactive	inactive	inactive	inactive	inactive	inactive	inactive	inactive	inactive	inactive	inactive	inactive	inactive	inactive	inactive	inactive	inactive	inactive	inactive	inactive
